In PubChem BioAssay (NCATS):
Records with an inconclusive call do not appear. Entries that show only a call come without a potency. Calls of active or inactive are those of the source. The call rests on the fitted dose curve; in most records, active means well fitted inhibition curve with a large enough effect; inconclusive means small, poorly fitted or top-dose-only effect; inactive means flat fitted curve, though single readings scatter.

molecular target: Calcium and integrin-binding protein 1 (Homo sapiens) (UniProt Q99828); experiment: Primary qHTS for Identification of Calcium Integrin Binding Protein 1 (CIB1) Competitor (AID 1508620); conditions: CIB1-GST / FITC-alphaIIb peptide fluorescence polarization; series mostly up to 114 µM; further: top concentration of the series differs between compounds
Summary of the method: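 Fluorescence polarization competition: GST-tagged CIB1 (1 uM final) preincubated with compound 15 min at room temperature, then FITC-labelled alphaIIb peptide (100 nM final) added. After 15 min at room temperature, polarization read at Ex 480/Em 540.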

Chain of Calcium and integrin-binding protein 1 (Homo sapiens) (Q99828 whole entry, looked up): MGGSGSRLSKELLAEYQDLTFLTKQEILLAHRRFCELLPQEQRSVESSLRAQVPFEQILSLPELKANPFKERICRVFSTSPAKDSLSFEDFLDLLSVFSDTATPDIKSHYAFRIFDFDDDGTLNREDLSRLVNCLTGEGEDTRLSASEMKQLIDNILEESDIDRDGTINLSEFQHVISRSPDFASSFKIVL

| SMILES | Potency |
| --- | --- |
| O=C1CN(S(=O)(=O)c2c(F)cccc2F)CCN1S(=O)(=O)c1ccc2c(c1)OCCO2 | inactive |
| NC(=O)c1c(NC(=O)C2CCCO2)sc2c1CCCC2 (centres undefined) | inactive |
| CN1CCN(c2cccc(Nc3nn4c(=O)c5ccc(F)cc5nc4s3)c2)CC1 | inactive |
| Cc1noc(C)c1-c1ccc2ncnc(NCc3ccc(C(F)(F)F)o3)c2c1 | inactive |
| Cn1nnnc1Sc1ncnc2scc(-c3ccc(N)cc3)c12 | inactive |
| O=C1N/C(=C\c2ccco2)C(=O)N1Cc1ccc(F)cc1 | inactive |
| Cc1cc(N[S+](=O)([O-])c2ccc(NC(=O)Cc3ccc4c(c3)CCO4)cc2)no1 | inactive |
| N#Cc1c(-c2ccc(Cl)c([N+](=O)[O-])c2)no[n+]1[O-] | inactive |
| NC(=O)C1CCN(c2ncc(-c3ccc4c(c3)OC(F)(F)O4)s2)CC1 | inactive |
| Cc1cc(N2C(=O)c3ccccc3C2=O)n[nH]1 | inactive |
| NC(=O)C1CCN(c2ncnc(-c3ccc4c(c3)OCCCO4)n2)CC1 | inactive |
| O=c1c2ccccc2nc2sc(NCc3ccc(Oc4ccccc4)cc3)nn12 | inactive |
| Cc1cc2c(s1)c1cnn(Cc3cc(OC(F)(F)F)ccc3F)c(=O)c1n2C | inactive |
| Cc1cc(-c2nc(Nc3ccc(F)c(F)c3)c3ccccc3n2)cc(C)n1 | inactive |
| CCCCN(C)C(=O)Cn1nc(-c2ccc(C(C)(C)C)cc2)ccc1=O | inactive |
| NC(=O)C1CCN(c2ncc(-c3cccc(F)c3)s2)CC1 | inactive |
| N#Cc1nc(Nc2ccccc2)nc(NC2CCCCC2)n1 | inactive |
| O=C(Nc1cccc2nn(-c3ccc(F)cc3)cc12)c1ccccn1 | inactive |
| O=C(c1ccccc1O)N(Cc1ccco1)Cc1cccs1 | inactive |
| Cc1ccc(OCCn2c(CCNC(=O)CCc3ccc(N)cc3)nc3ccccc32)cc1 | inactive |

| SMILES | Potency |
| --- | --- |
| O=C(Nc1ccc(N2CCOCC2)c(C(F)(F)F)c1)Nc1nnc(-c2ccncc2)s1 | inactive |
| CC(=O)Nc1sc2c(c1-c1ccc(N[S+](C)(=O)[O-])cc1)CCNC2 | inactive |
| CC(C)(C)OC(=O)NC1CCN(c2nc(-c3ccc(Br)cc3)cs2)CC1 | inactive |
| O=C1CCCC2=C1C(c1[nH]ncc1Cl)N=C(Nc1nc3c(Cl)cccc3o1)N2 (centres undefined) | inactive |
| COc1ccc(/C=C2/C(=O)Nc3ccccc32)cc1O | inactive |
| Cc1ccc(OCCn2c(CCNC(=O)c3ccc4cc[nH]c4c3)nc3ccccc32)cc1 | inactive |
| COc1ccccc1-c1csc2ncnc(Sc3nnnn3C)c12 | inactive |
| Cc1cc2c(s1)c1cnn(Cc3cccc(C(F)(F)F)c3)c(=O)c1n2C | inactive |
| Cc1cc(C)n2ncc(C(=O)Nc3cc(Cl)cc(Cl)c3)c2n1 | inactive |
| O=C1Cc2cc(S(=O)(=O)N3CCN(c4ccc(Cl)cc4)CC3)ccc2N1 | inactive |
| COc1cc2ncnc(N(C)Cc3cccs3)c2cc1-c1ccc2c(c1)OCO2 | inactive |
| Cc1cc(C)nc(/N=C(\NC#N)N2CCN(c3cccc(C(F)(F)F)c3)CC2)c1 | inactive |
| Cc1ccnc(NC(=S)Nc2cccc(C(F)(F)F)c2)c1 | inactive |
| CC1(C)CC(=O)C2=C(C1)NC(Nc1nc3ccccc3o1)=NC21CCCC1 | inactive |
| O=C(NC1CCCc2c1cnn2-c1ccc(F)cc1F)c1cnon1 (centres undefined) | inactive |
| COc1ccc(NCc2ccc(O)c3ncccc23)nc1 | inactive |
| Cc1nnc(-c2cnn(C)c2N)n1CCCc1ccccn1 | inactive |
| Cc1ccc(OCCn2c(CCNC(=O)c3ccc(Br)o3)nc3ccccc32)cc1 | inactive |
| COc1ccc(N2C[C@]34C=C[C@H](O3)C(C(=O)O)C4C2=O)cc1OC (some centres undefined) | inactive |
